Screening results as filed in PubChem.
Most compounds without a hit are left out; they make up all but 3% or so of the library.
MITF TRPM1 HTS = MITF TRPM1 promoter activation in melanoma cells. SK-MEL-5 TRPM1-promoter luciferase, 24 h; % of positive control, neutral wells = 0. activation, % at 12.5 µM. 300,000 compounds, 0.75% hits. AID 588334;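 active = mean activation of at least 80% with every replicate also reaching 80%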;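 also: 0% = neutral control wells and 100% = parthenolide positive control wells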
C2C12 statin = suppressors of simvastatin-induced myotoxicity in C2C12 myotubes. ATP luminescence, 48 h; scaled: DMSO 0, geranylgeraniol control 100. rescue of ATP level, % at 7.49 µM. 330,000 compounds, 0.78% hits. AID 602340;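 active = mean ATP rescue above about 67%, or every replicate alone reaching that limit, limit read from the data, passing the limit was not always enough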;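 also: myotubes were challenged with 10 µM simvastatin during compound exposure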
Wnt bcat act = activates Wnt/beta-catenin signaling in a reporter cell assay | activator, plate reader | activation, % at 9.35 µM | 300,000 compounds, 1.2% hits; in the data active = activation above about 30%, passing the limit was not always enough;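 also: 0% = neutral control wells and 100% = positive control wells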
esBAF inh = inhibitors of esBAF chromatin remodeling in mouse ES cells | 350,000 compounds, 2% hits | reporter increase, % at 12.5 µM | AID 602393 | Bmi1-luciferase knock-in reporter, 24 h; 100% = twice the neutral-well signal; in the data active = activation above about 40%;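 also: 0% = median of the plate's neutral control wells and 100% = double that signal; a rise in the Bmi1 reporter signal indicates esBAF inhibition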
* marks the source's active call; other numbers are inactive results; u = inconclusive; x = no result given; ! = not active in a repeat.

SMILES | MITF TRPM1 HTS | C2C12 statin | Wnt bcat act | esBAF inh
O=[N+]([O-])c1cccc(-c2csc(Nc3ccccc3)n2)c1 | 44 | 1 | 9 | 52*
O=C(NCc1ccccc1)[C@@H]1[C@@H](CO)[C@@H]2Cn3c(ccc(-c4cccnc4)c3=O)[C@@H]2N1Cc1cocn1 | x | 0 | x | 5
CSCCC(NC(N)=O)C(=O)NCC1CCCCC1 (stereo unspecified) | 10 | 127* | x | -6
COc1ccc2sc3ccccc3c(=O)c2c1OC | 67 | -2 | x | 19
O=C(CC(SCc1ccco1)c1ccc(O)cc1)c1cccs1 (stereo unspecified) | 67 | 44 | x | 71*
CCCc1cn(CC[C@H]2CC[C@H](NC(=O)C3CCC3)[C@@H](CO)O2)nn1 | x | 7 | x | 3
CCN(CC)C(=O)C(=O)N/N=C/c1ccc(Br)cc1 | -3 | 89* | x | 2
COc1ccc(-c2nn(-c3ccccc3)cc2CO)cc1 | 51 | 99* | 12 | 17
CC(C)(C)c1[nH]nc2c1C(C1C=CCCC1)C(C#N)=C(N)O2 (stereo unspecified) | x | 3 | x | 3
CC1CCC(NC(=O)c2cc3c(s2)CCCC3)CC1 (stereo unspecified) | 100* | -15 | u | u
O=C(Nc1ccccc1F)Nc1ccccc1F | 41 | -13 | 54* | 56*
COc1cccc(C=NNC(=S)NC2CC3CCC2C3)c1O (stereo unspecified) | x | x | 37* | x
O=C(c1cc2ccccc2oc1=O)N1CCOCC1 | 63 | -3 | 35* | 49*
COc1ccc(C(O)c2nc(-c3ccc(C)c(C)c3)cs2)cc1 (stereo unspecified) | x | 13 | 0 | 8
Cc1cc(=O)oc(C)c1C(=O)NCCNC(=O)c1c(C)cc(=O)oc1C | 0 | 121* | x | -13
COc1ccc(NC(=O)c2ccc3nc(-c4ccccc4)c(-c4ccccc4)nc3c2)c(OC)c1 | -14 | x | 1 | x
C[C@@H]1CN([C@H](C)CO)C(=O)c2cc(C#CC3CC3)cnc2O[C@@H]1CN(C)C(=O)C1CCCCC1 | x | 17 | x | x
COc1ccc(C(=O)NCC2OCCc3ccccc32)c(O)c1 (stereo unspecified) | 43 | 2 | x | 67*
COc1ccccc1Nc1nc(-c2cccc([N+](=O)[O-])c2)cs1 | x | x | 27 | x
COc1cccc(NC(=O)c2cccc(C)c2[N+](=O)[O-])c1 | 31 | x | 33* | x
O=C(NCc1cccs1)c1cc(-c2ccccc2)on1 | 99* | -5 | x | 40
CCCCOC(=O)CSC1=C(C#N)C(c2ccc3c(c2)OCO3)CC(=O)N1 (stereo unspecified) | -6 | 102* | x | -1
CCOc1cc(CNCc2ccncc2)cc(Br)c1OCc1ccccc1F | 0 | 112* | x | 8
Cc1noc(C)c1S(=O)(=O)Nc1ccc2c(c1)C(=O)N([C@@H](C)CO)C[C@@H](C)[C@H](CN(C)S(=O)(=O)c1ccc(F)cc1)O2 | x | -28 | x | 0
C[C@H](CO)N1C[C@H](C)[C@@H](CN(C)C(=O)Nc2ccc(F)cc2)OCCCC[C@H](C)Oc2ccc(NC(=O)Nc3ccc4c(c3)OCO4)cc2C1=O | x | 15 | x | 50*
SMILES | MITF TRPM1 HTS | C2C12 statin | Wnt bcat act | esBAF inh
N/C(=N\OC(=O)/C=C/c1ccccc1Cl)c1ccncc1 | u | x | 13 | x
O=C(C[C@H]1CC[C@@H]2[C@H](COC[C@H](O)CN2S(=O)(=O)c2ccccc2)O1)NCCN1CCCCC1 | x | -30 | x | 0
O=C(/C=C\c1ccco1)NC(=S)Nc1ccccc1O | 88* | x | 16 | x
Cc1cc(C)n2c(Nc3ccc4c(c3)OCCO4)c(-c3cc4ccccc4o3)nc2n1 | x | x | -7 | x
Cn1cnc(S(=O)(=O)N[C@H]2CC[C@@H](CC(=O)N3CCN(c4ccccc4)CC3)O[C@@H]2CO)c1 | x | -2 | x | 3
Cc1nn(-c2ccccc2)c(C)c1C(=O)Oc1ccccc1 | u | 3 | 14 | 62*
COc1ccc(-c2cc(C(=O)Nc3ccccc3F)on2)cc1 | 95* | x | 11 | x
C[C@@H]1CN([C@H](C)CO)C(=O)c2cc(NS(=O)(=O)c3ccccc3)ccc2O[C@@H](C)CCCCO[C@@H]1CN(C)Cc1ccc2c(c1)OCO2 | x | x | x | -16
Cc1noc(C)c1NC(=O)Nc1ccc2c(c1)C(=O)N([C@@H](C)CO)C[C@@H](C)[C@H](CN(C)S(C)(=O)=O)O2 | x | 5 | x | 2
CC(=O)c1ccc(OCc2ccccc2)c(C)c1O | 77 | -7 | 31* | 69*
COc1ccc(S(=O)(=O)N(C)C[C@@H]2Oc3ccc(NS(=O)(=O)c4ccc(F)cc4)cc3C(=O)N([C@@H](C)CO)C[C@H]2C)cc1 | x | 32 | x | 3
C[C@H]1CCCCO[C@@H](CN(C)C(=O)Nc2ccc(C(F)(F)F)cc2)[C@@H](C)CN([C@@H](C)CO)C(=O)c2cc(NC(=O)Nc3ccc4c(c3)OCO4)ccc2O1 | x | 10 | x | -2
CC(=O)c1ccc(Nc2nc(N3CCOCC3)nc(N3CCOCC3)n2)cc1 | 28 | -15 | -2 | 44*
Cc1c(C(=O)c2ccccc2)oc2ccc3ccccc3c12 | x | -6 | 50* | 40
Nc1c(C(=O)Nc2ccccc2)nnn1-c1ccc2c(c1)OCCO2 | 25 | -2 | 11 | -11
C[C@@H]1CN([C@H](C)CO)C(=O)c2cc(NC(=O)Nc3ccc(F)cc3)ccc2O[C@@H](C)CCCCO[C@H]1CN(C)S(=O)(=O)c1cccs1 | x | 141*! | -8 | 15
Cc1ccc(S(=O)(=O)N(C)C[C@@H]2Oc3ccc(NC(=O)Nc4ccccc4)cc3C(=O)N([C@@H](C)CO)C[C@@H]2C)cc1 | x | -19 | x | -6
COCCNC(=O)C[C@@H]1C[C@@H]2c3cc(NC(=O)Nc4ccc(F)cc4)ccc3O[C@@H]2[C@H](CO)O1 | x | -2 | x | 0
CC(=O)Nc1ccc2c(c1)nc(CCN1CCC(C)CC1)n2C | 2 | -5 | -4 | -12
Fc1ccc(-c2ccc3nccn3c2)cc1Cl | x | 14 | -1 | 9
CCOC(=O)c1cnc(Nc2nc3ccccc3o2)nc1CSC(=S)N(CC)CC | -13 | x | 6 | x
COc1ccccc1-c1ccc2c(c1)O[C@@H](CN(C)CC1CCOCC1)[C@@H](C)CN([C@@H](C)CO)S2(=O)=O | x | 12 | x | -6
CC(=O)Nc1nonc1NC(=O)c1ccc(C(C)(C)C)cc1 | x | -4 | 55* | 32
COc1cccc(/C=C2\Oc3ccc(O)cc3C2=O)c1O | 16 | -31 | 38* | -65
CCOc1ccc(NCc2cccn2-c2nnc(N3CCC(C(=O)NCCCN4C(C)CCCC4C)CC3)s2)cc1 (stereo unspecified) | -48 | 102* | -2 | 7
SMILES | MITF TRPM1 HTS | C2C12 statin | Wnt bcat act | esBAF inh
C[C@H]1CCCCO[C@H](CN(C)C(=O)Nc2cccc3ccccc23)[C@@H](C)CN([C@@H](C)CO)C(=O)c2cc(NC(=O)Nc3ccc4c(c3)OCO4)ccc2O1 | x | 66* | x | 9
O=c1nc2sc3ccccc3n2c(=O)n1-c1ccc(Cl)cc1 | 114* | x | 13 | 46*
COc1ccc(NC(=O)Nc2ccc3c(c2)C(=O)N([C@H](C)CO)C[C@H](C)[C@H](CN(C)C(=O)Nc2ccc(F)cc2)OCCCC[C@H](C)O3)cc1 | x | 2 | x | 5
CO[C@H]1CC[C@@H]2CCOc3c(C#N)cccc3C(=O)N(C)C[C@H](OC)[C@@H](C)C(=O)N(C)C[C@H]1O2 | x | -12 | x | -3
Cc1cc2c(c(=O)n1CCN(C)C)C(c1ccccc1Br)C(C#N)=C(N)O2 (stereo unspecified) | 8 | 90* | x | 4
O=C(Nc1ccc(N2CCOCC2)c(Cl)c1)c1ccc(Cl)cc1 | 68 | -10 | 19 | 45*
N#Cc1cccc(NC(=O)c2cc(C3CCCCN3S(=O)(=O)c3cccc4cccnc34)on2)c1 (stereo unspecified) | x | -4 | -3 | 52*
